From PubChem BioAssay (Tox21)
Records with an inconclusive call do not appear. The source made the active and inactive calls. Unless noted, calls come from the whole dose curve; as a rule, active = well fitted curve in the direction sought with a large enough effect in the repeat runs; inconclusive = weak or mixed curves; inactive = no such curve, though single readings can be large; an effect the other way counts as inactive or inconclusive.

Tests used:
[1] = qHTS assay to identify small molecule antagonists of the glucocorticoid receptor (GR) signaling pathway - cell viability counter screen (AID 720693); note: nearly all actives have a fitted effect of over 55% in size
[2] = qHTS assay for identifying genotoxic compounds that show differential cytotoxicity against isogenic chicken DT40 cell lines with known DNA damage response pathways - wild type cell line (AID 743012); note: nearly all actives have a fitted effect of over 60% in size
How it was run: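 Parental DNA repair-proficient DT40 cells, 300 per well, were pre-incubated ~0.5 h at 37 C/5% CO2, pin-dosed with compounds in DMSO, then incubated 40 h. Viability was read as CellTiter-Glo luminescence after 30 min at room temperature.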

[3] = qHTS assay for identifying genotoxic compounds that show differential cytotoxicity against isogenic chicken DT40 cell lines with known DNA damage response pathways - Rev3 mutant cell line (AID 743014); note: nearly all actives have a fitted effect of over 55% in size
[4] = qHTS assay for identifying genotoxic compounds that show differential cytotoxicity against isogenic chicken DT40 cell lines with known DNA damage response pathways - Rad54/Ku70 mutant cell line (AID 743015); note: nearly all actives have a fitted effect of over 60% in size
[5] = qHTS assay to identify small molecule antagonists of the androgen receptor (AR) signaling pathway - cell viability counter screen (AID 743033; note: nearly all actives have a fitted effect of over 45% in size)
[6] = qHTS assay to identify small molecule antagonists of the androgen receptor (AR) signaling pathway using the MDA cell line - cell viability counter screen (AID 743041; note: nearly all actives have a fitted effect of over 45% in size)
How it was run: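 MDA-kb2 AR-luc human breast carcinoma cells (MMTV-luciferase, AR/GR responsive) were treated with compounds plus R1881 agonist for 16 h at 37 °C. Viability was read as CellTiter-Fluor fluorescence in the same wells as the reporter assay.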

[7] = qHTS assay to identify small molecule antagonists of the thyroid receptor (TR) signaling pathway - cell viability counter screen (AID 743064); note: nearly all actives have a fitted effect of over 50% in size; note: potency is the fitted concentration of half-maximal effect
How it was run: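 Plate GH3.TRE-Luc cells; incubate 4 h at 37 °C; add compound, then T3 to 1 nM final; incubate 23.5 h; add CellTiter-Fluor; incubate 30 min at 37 °C, 5% CO2; read fluorescence.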

[8] = qHTS assay to identify small molecule antagonists of the thyroid receptor (TR) signaling pathway (AID 743065); note: series mostly up to about 70 µM; nearly all actives have a fitted effect of over 55% in size
How it was run: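 GH3.TRE-Luc rat pituitary cells carrying two TR response elements driving luciferase were plated for 4 h, given compound plus 1 nM T3 (final), and incubated 23.5 h at 37 C. ONE-Glo luminescence measured reporter inhibition; CellTiter-Fluor fluorescence tracked cytotoxicity.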

[9] = system: thyroid hormone receptor (rat, GH3 cells); assay: qHTS assay to identify small molecule agonists of the thyroid receptor (TR) signaling pathway (AID 743066; calls by dose curve)
[10] = qHTS assay to identify small molecule antagonists of the estrogen receptor alpha (ER-alpha) signaling pathway - cell viability counter screen (AID 743074; calls by dose curve; note: nearly all actives have a fitted effect of over 45% in size)
Aromatase (Homo sapiens) = Aromatase (Homo sapiens) (UniProt P11511); assay: qHTS assay to identify aromatase inhibitors (AID 743083); note: series mostly up to about 70 µM; nearly all actives have a fitted effect of over 55% in size
[11] = qHTS assay to identify small molecule antagonists of the estrogen receptor alpha (ER-alpha) signaling pathway using the BG1 cell line - cell viability counter screen (AID 743081);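 note: compound given together with 17beta-estradiol as the ER stimulus; series mostly up to about 70 µM; nearly all actives have a fitted effect of over 45% in size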
[12] = molecular target: Estrogen receptor (Homo sapiens) (UniProt P03372); assay: qHTS assay to identify small molecule antagonists of the estrogen receptor alpha (ER-alpha) signaling pathway (AID 743069; active = well fitted curve in the direction sought with a large enough effect in the signal ratio in the repeat runs, not every such curve was filed as active; the % refers to the signal ratio)
How it was run: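 HEK293 cells stably carrying an ER-alpha-UAS-bla beta-lactamase reporter were pre-cultured overnight in 2% charcoal-stripped FBS medium. Test compounds in DMSO were added together with 17beta-estradiol for 18 hr at 37C. Read-out was fluorescence after 2 hr with LiveBLAzer B/G FRET substrate at room temperature.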

[13] = molecular target: Estrogen receptor (Homo sapiens) (UniProt P03372); assay: qHTS assay to identify small molecule agonists of the estrogen receptor alpha (ER-alpha) signaling pathway (AID 743075; calls by dose curve)
[14] = molecular target: Estrogen receptor (Homo sapiens) (UniProt P03372); assay: qHTS assay to identify small molecule agonists of the estrogen receptor alpha (ER-alpha) signaling pathway using the BG1 cell line (AID 743079); note: nearly all actives have a fitted effect of over 20% in size
[15] = qHTS assay to identify small molecule antagonists of the estrogen receptor alpha (ER-alpha) signaling pathway using the BG1 cell line (AID 743080; calls by dose curve;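 note: BG1 cells stimulated with 17beta-estradiol alongside compound; series mostly up to about 70 µM; nearly all actives have a fitted effect of over 25% in size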)
How it was run: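 Readout is ONE-Glo luminescence, taken 30 min at room temperature after reagent addition, preceded by a CellTiter-Fluor viability read; BG1-Luc-4E2 cells had received compound and 17beta-estradiol for 21.5 h at 37 C.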

[16] = molecular target: Androgen receptor (Homo sapiens) (UniProt P10275); assay: qHTS assay to identify small molecule antagonists of the androgen receptor (AR) signaling pathway (AID 743035; active = well fitted inhibition curve with a large enough effect in the signal ratio in the repeat runs, not every such curve was filed as active; the % refers to the signal ratio)
How it was run: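 HEK293 cells stably carrying a UAS-driven beta-lactamase reporter (AR-UAS-bla GripTite) were plated for 4 h at 37C, then given compound and the agonist R1881 and incubated 16 h. Reporter activity was read by LiveBLAzer B/G FRET fluorescence after 2 h at room temperature.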

[17] = molecular target: Androgen receptor (Homo sapiens) (UniProt P10275); assay: qHTS assay to identify small molecule agonists of the androgen receptor (AR) signaling pathway (AID 743036; active = well fitted activation curve with a large enough effect in the signal ratio in the repeat runs, with a control signal flat, not every such curve was filed as active; the % refers to the signal ratio)
How it was run: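 Reporter line: GeneBLAzer AR-UAS-bla-GripTite (HEK293). Steps: plate cells, 4 h rest, add compounds, 16 h at 37C, add LiveBLAzer B/G substrate, 2 h at RT, read fluorescence.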

[18] = molecular target: Androgen receptor (Homo sapiens) (UniProt P10275); assay: qHTS assay to identify small molecule agonists of the androgen receptor (AR) signaling pathway using the MDA cell line (AID 743040; note: nearly all actives have a fitted effect of over 20% in size)
How it was run: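 MDA-kb2 breast carcinoma cells stably carrying an MMTV-driven luciferase reporter (AR- and GR-responsive) were seeded and held 5 h at 37C, 0% CO2, then exposed to compounds in DMSO for 16 h. Luminescence was read 30 min after ONE-Glo addition.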

[19] = molecular target: Androgen receptor (Homo sapiens) (UniProt P10275); assay: qHTS assay to identify small molecule antagonists of the androgen receptor (AR) signaling pathway using the MDA cell line (AID 743042; note: nearly all actives have a fitted effect of over 55% in size)
How it was run: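 MDA-kb2 cells (human breast carcinoma, stably carrying an MMTV-luciferase reporter responsive to AR and GR) were plated at 3,000 cells/well and preincubated 5 hr at 37C, then given compound plus R1881 agonist for 16 h. ONE-Glo luminescence was read.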

Measured: Potency

Androgen receptor (Homo sapiens), sequence (P10275 whole entry, looked up): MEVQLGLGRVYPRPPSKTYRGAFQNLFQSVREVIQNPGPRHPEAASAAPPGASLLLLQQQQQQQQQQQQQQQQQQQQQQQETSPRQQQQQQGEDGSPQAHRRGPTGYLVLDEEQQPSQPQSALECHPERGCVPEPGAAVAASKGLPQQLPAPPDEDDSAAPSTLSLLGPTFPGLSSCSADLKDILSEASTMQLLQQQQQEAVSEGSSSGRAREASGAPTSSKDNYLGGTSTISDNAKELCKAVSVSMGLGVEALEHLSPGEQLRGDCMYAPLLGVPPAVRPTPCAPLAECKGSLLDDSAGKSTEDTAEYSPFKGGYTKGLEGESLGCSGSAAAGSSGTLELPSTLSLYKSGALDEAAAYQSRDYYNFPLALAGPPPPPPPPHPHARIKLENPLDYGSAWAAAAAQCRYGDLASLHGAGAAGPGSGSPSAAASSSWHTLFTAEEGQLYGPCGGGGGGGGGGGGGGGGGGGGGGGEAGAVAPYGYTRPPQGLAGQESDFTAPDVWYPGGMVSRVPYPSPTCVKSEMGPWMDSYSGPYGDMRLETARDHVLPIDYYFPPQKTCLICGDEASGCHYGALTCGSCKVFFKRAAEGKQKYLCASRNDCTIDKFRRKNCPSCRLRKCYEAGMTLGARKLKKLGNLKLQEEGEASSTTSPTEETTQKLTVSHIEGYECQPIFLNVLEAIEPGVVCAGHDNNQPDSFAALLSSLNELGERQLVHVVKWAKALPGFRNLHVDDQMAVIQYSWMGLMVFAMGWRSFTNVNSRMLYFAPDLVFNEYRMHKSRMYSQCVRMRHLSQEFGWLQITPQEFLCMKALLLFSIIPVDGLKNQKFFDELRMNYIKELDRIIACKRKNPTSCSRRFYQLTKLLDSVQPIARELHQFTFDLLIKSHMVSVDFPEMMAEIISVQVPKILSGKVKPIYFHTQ
Aromatase (Homo sapiens), sequence (P11511 whole entry, looked up): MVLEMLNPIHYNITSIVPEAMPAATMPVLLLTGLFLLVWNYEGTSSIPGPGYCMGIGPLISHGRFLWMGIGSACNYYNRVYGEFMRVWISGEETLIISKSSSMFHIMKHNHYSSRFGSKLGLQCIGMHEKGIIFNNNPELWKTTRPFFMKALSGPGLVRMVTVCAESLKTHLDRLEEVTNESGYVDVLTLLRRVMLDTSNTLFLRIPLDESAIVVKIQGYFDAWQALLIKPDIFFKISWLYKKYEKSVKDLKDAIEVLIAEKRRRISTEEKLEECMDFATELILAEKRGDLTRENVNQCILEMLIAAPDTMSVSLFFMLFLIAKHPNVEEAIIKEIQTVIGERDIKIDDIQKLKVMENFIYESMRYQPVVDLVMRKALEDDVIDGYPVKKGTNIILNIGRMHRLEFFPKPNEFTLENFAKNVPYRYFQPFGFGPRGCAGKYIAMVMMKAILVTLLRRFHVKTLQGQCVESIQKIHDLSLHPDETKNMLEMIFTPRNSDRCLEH
Estrogen receptor (Homo sapiens), sequence (P03372 whole entry, looked up): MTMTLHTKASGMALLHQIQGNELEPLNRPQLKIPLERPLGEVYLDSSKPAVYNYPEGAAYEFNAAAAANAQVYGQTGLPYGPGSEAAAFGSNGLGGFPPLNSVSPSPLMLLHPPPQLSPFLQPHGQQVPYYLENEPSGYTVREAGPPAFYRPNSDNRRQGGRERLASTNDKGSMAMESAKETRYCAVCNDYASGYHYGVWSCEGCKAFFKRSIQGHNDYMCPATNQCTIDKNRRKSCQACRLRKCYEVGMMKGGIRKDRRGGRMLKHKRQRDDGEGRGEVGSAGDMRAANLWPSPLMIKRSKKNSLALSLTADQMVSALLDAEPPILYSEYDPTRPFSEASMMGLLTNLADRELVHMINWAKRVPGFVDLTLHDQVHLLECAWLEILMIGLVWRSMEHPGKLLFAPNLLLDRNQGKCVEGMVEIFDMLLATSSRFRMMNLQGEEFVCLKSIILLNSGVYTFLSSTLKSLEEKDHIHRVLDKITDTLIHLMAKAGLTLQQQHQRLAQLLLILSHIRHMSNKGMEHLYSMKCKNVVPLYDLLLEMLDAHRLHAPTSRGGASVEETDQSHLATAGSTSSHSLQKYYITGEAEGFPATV

CCC1Nc2cc(Cl)c(S(N)(=O)=O)cc2S(=O)(=O)N1 (stereo not given)
inactive: [1] | [2] | [3] | [4] | [5] | [6] | [7] | [8] | [9] | [10] | Aromatase (Homo sapiens)

C/C=C(\C)C(=O)OCC/C=C\CC
inactive: [1] | [2] | [3] | [4] | [5] | [6] | [9] | [10] | [11]

FC(F)(F)c1ccc(Cl)cc1Cl
inactive: [1] | [2] | [3] | [4] | [5] | [6] | [8] | [9] | [10] | [11] | Aromatase (Homo sapiens)

CCOC(=O)CCc1ccccc1
not listed: [12] | [13] | [14] | [15] | [16] | [17] | [18] | [19]
inactive: all other assays above

CN(C)CCOCCN(C)CCO
not listed: [8] | [16] | [17] | [18] | [19]
inactive: all other assays above

CCCCCCCCCOCC1CO1 (stereo not given)
inactive: [1] | [2] | [3] | [4] | [5] | [6] | [7] | [9] | [10] | [11]

CCCCCCCC/C=C\CCCCCCCC(=O)OC[C@@H](O)[C@H]1OC[C@H](O)[C@H]1O
not listed: [6] | [16] | [17] | [18] | [19]
inactive: all other assays above

Nc1c(NC/C=C\COc2cc(CN3CCCCC3)ccn2)c(=O)c1=O
inactive: [1] | [2] | [3] | [4] | [5] | [6] | [10] | Aromatase (Homo sapiens)
active: [7] 23.7 µM

CC(C)=CC(C)(C)C
inactive: [1] | [2] | [3] | [4] | [5] | [6] | [8] | [9] | [10] | [11]

O=C(O)/C=C/c1ccccc1
not listed: [8] | [16] | [17] | [18] | [19]
inactive: all other assays above

Cc1cc(C)cc([N+](=O)[O-])c1
not listed: [8] | [16] | [17] | [18] | [19]
inactive: all other assays above

CCNC(=O)NCCCOc1cccc(CN2CCCCC2)c1
not listed: [8] | [10] | [16] | [17] | [18] | [19]
inactive: all other assays above

C=C(C)C(=O)OCCCCCCOC(=O)C(=C)C
inactive: [1] | [2] | [3] | [4] | [5] | [6] | [7] | [8] | [9] | [10] | [11]

CCC1COC(=O)O1 (stereo not given)
not listed: [4] | [16] | [17] | [18] | [19]
inactive: all other assays above

CCCCCCCCC(=O)OCC
not listed: [6] | [7] | [8] | [16] | [17] | [18] | [19]
inactive: all other assays above

CC(C)(c1ccc(Oc2ccc3c(c2)C(=O)OC3=O)cc1)c1ccc(Oc2ccc3c(c2)C(=O)OC3=O)cc1
not listed: [4] | [16] | [17] | [18] | [19]
inactive: all other assays above

O=C(COCCOCCOCC(=O)Nc1c(I)cc(I)c(C(=O)O)c1I)Nc1c(I)cc(I)c(C(=O)O)c1I
not listed: [6] | [16] | [17] | [18] | [19]
inactive: all other assays above

Nc1cc(S(=O)(=O)O)ccc1S(=O)(=O)O
inactive: [1] | [2] | [3] | [4] | [6] | [7] | [8] | [9] | [10] | [11] | Aromatase (Homo sapiens)

Nc1ccnc(=O)[nH]1
not listed: [4] | [6] | [8]
inactive: all other assays above

CCC(C)N (stereo not given)
not listed: [6] | [16] | [17] | [18] | [19]
inactive: all other assays above

CN[C@@H]1[C@H](O)[C@H](NC)[C@H]2O[C@@]3(O)C(=O)C[C@@H](C)O[C@H]3O[C@@H]2[C@H]1O
not listed: [5] | [6] | [11]
inactive: all other assays above
